# Laboratory results reported in PubChem BioAssay.
# Active and inactive are the calls of the source.
# What was measured:
# [1] = tested on: Plasmodium falciparum Sir2 (PF13_0152, Sir2A); test: pfSir2 binders on small-molecule microarrays, primary screen, biochemical, small-molecule microarray, 635 nm fluorescence (AID 1098); conditions: small-molecule microarray binding, fluorescence 635 nm; higher = more signal;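 also: score merges spot fluorescence intensity with its signal-to-noise ratio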
# [2] = small-molecule microarray binders of probe aDKK1, primary screen, biochemical, biotinylated probe, 635/667 nm fluorescence (AID 1099); conditions: higher = more signal;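 also: score merges 667nm spot fluorescence with signal to noise across triplicate slides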
# [3] = small-molecule microarray binders of probe aCHRDL2, primary screen, biochemical, biotinylated probe, 635/667 nm fluorescence (AID 1100); conditions: higher = more signal
# [4] = splicing luciferase reporter signal modulators, primary screen, spliceosome inhibition project, cell-based, HEK293, splice +/- reporter (AID 1101); conditions: luminescence, 24 h, higher = more signal, called active from +8 up or from −8 down;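 also: HEK293 cells carrying a splicing-competent luciferase reporter gene; test concentration not given here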
# [5] = biological target: Fibroblast growth factor 10 (Homo sapiens) (UniProt O15520); test: FGF10 binders on small-molecule microarrays, primary screen, biochemical, small-molecule microarray, 635 nm fluorescence (AID 1102); conditions: FGF10 binding, fluorescence 635 nm, higher = more signal
# Chain of Fibroblast growth factor 10 (Homo sapiens) (O15520 whole entry, looked up): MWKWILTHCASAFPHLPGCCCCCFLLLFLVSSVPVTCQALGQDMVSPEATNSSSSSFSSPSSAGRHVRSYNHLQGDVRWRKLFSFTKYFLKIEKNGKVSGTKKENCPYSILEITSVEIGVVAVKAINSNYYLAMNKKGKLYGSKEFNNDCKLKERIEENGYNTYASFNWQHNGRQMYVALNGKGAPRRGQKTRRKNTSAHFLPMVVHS
# [6] = tested on: glycogen synthase kinase-3 (GSK3A per assay name; protocol says GSK3B); test: GSK3 binders on small-molecule microarrays, primary screen, biochemical, small-molecule microarray, 635 nm fluorescence, GSK3A (AID 1103); conditions: small-molecule microarray binding, fluorescence 635 nm; higher = more signal; also: the record names both GSK3A and GSK3B
# [7] = biological target: Epidermal growth factor receptor (Homo sapiens) (UniProt P00533); test: EGFR binders on small-molecule microarrays, primary screen, biochemical, small-molecule microarray, 635 nm fluorescence (AID 1104); conditions: EGFR binding, higher = more signal;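 also: score merges 667 nm emission intensity with spot signal to noise over triplicate slides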
# Chain of Epidermal growth factor receptor (Homo sapiens) (P00533 whole entry, looked up): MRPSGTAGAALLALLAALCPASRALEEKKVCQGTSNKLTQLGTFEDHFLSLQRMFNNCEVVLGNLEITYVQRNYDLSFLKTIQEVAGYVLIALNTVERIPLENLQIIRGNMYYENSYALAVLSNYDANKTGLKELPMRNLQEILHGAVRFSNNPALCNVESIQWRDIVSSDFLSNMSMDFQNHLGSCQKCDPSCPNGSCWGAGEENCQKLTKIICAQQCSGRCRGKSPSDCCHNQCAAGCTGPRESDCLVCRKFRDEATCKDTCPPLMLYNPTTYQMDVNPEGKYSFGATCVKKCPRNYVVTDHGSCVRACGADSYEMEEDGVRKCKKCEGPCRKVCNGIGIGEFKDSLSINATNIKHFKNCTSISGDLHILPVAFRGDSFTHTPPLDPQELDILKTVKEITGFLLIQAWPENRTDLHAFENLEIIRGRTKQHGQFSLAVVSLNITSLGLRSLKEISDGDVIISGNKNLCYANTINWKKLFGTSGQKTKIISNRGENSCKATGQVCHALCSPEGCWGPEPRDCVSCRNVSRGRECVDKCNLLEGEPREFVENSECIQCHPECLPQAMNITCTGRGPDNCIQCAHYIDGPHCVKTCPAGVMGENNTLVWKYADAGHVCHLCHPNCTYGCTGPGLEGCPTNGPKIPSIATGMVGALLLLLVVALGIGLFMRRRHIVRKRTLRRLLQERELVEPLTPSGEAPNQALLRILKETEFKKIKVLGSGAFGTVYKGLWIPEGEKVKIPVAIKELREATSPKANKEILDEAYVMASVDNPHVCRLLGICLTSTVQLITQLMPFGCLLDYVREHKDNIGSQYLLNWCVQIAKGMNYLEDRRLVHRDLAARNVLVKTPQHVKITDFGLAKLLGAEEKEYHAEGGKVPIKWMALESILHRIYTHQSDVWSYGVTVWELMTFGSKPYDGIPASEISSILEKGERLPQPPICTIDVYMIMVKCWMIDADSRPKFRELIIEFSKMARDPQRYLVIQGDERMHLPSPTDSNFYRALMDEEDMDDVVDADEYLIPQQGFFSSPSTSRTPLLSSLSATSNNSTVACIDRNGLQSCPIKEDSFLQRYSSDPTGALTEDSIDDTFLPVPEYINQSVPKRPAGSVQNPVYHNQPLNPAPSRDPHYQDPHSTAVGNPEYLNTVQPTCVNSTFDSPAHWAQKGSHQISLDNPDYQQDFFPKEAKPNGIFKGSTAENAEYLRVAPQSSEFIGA
# [8] = biological target: Follistatin-related protein 3 (Homo sapiens) (UniProt O95633); test: FSTL3 binders on small-molecule microarrays, primary screen, biochemical, small-molecule microarray, 635 nm fluorescence (AID 1105); conditions: FSTL3 binding, higher = more signal;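 also: score merges emission near 667 nm and signal to noise per printed spot across three slides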
# Chain of Follistatin-related protein 3 (Homo sapiens) (O95633 whole entry, looked up): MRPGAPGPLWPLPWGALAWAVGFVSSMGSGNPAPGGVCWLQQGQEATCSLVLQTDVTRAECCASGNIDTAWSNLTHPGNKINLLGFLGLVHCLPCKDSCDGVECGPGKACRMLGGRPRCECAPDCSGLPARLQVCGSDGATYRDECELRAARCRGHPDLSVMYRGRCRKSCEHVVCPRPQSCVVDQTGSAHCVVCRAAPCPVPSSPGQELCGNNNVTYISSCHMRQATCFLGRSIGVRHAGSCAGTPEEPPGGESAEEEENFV
# [9] = biological target: Dickkopf-related protein 1 (Homo sapiens) (UniProt O94907); test: DKK1 binders on small-molecule microarrays, primary screen, biochemical, small-molecule microarray, 635 nm fluorescence scan (AID 1106); conditions: DKK1 binding, higher = more signal;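 also: score merges emission near 667 nm with signal to noise over three replicate slides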
# Chain of Dickkopf-related protein 1 (Homo sapiens) (O94907 whole entry, looked up): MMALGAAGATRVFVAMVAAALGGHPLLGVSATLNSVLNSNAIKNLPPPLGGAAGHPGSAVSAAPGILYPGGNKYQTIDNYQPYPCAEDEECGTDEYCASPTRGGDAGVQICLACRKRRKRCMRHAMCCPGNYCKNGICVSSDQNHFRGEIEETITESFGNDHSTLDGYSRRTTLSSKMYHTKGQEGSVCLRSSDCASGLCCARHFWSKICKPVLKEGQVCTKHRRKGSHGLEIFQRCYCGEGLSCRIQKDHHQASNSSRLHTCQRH
# [10] = tested on: Inhibin beta A chain (activin A); test: INHBA (activin A) binders on microarrays, primary screen, biochemical, small-molecule microarray, 635 nm fluorescence scan (AID 1107); conditions: small-molecule microarray binding, higher = more signal;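 also: mouse activin A protein probed at 4.33 µg/mL on printed slides; score merges bound-protein fluorescence near 667 nm with spot signal-to-noise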
# [11] = tested on: Human papillomavirus type 1a protein E7 (residues 44-93); test: HPV1a E7 fragment binders on microarrays, primary screen, biochemical, small-molecule microarray, residues 44-93, 635 nm fluorescence (AID 1108); conditions: small-molecule microarray binding, fluorescence 635 nm; higher = more signal;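 also: E7 fragment applied at 1 µg/mL in TBST for 1 h at 4 C; score combines spot fluorescence with its signal to noise ratio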
# [12] = modulators of HCV replicon luciferase signal, primary screen, HCV replication inhibitor project, Huh7 cells, luciferase reporter (AID 1109); conditions: 48 h, higher = more signal;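 also: huh7 hepatoma cells harbouring a luciferase neomycin HCV replicon reporter; luciferase luminescence as measure of HCV replicon replication; test concentration not given here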
# [13] = biological target: Left-right determination factor 2 (Homo sapiens) (UniProt O00292); test: LEFTY2 binders on small-molecule microarrays, primary screen, biochemical, small-molecule microarray, 635 nm fluorescence scan (AID 1110); conditions: LEFTY2 binding, higher = more signal
# Chain of Left-right determination factor 2 (Homo sapiens) (O00292 whole entry, looked up): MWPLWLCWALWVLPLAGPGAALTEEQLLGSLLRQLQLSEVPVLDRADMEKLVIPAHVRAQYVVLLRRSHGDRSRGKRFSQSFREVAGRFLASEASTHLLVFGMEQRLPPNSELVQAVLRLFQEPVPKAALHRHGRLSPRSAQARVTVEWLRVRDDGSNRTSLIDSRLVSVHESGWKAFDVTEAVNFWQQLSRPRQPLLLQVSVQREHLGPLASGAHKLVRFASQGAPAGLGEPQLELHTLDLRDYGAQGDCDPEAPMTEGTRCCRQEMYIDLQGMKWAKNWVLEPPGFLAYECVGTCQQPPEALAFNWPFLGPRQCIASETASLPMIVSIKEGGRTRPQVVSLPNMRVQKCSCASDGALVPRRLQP
# [14] = biological target: Calmodulin-1 (Homo sapiens) (UniProt P0DP23); test: CALM1 binders on microarrays, EGTA buffer, profiling panel, biochemical, small-molecule microarray, Cy5-labelled CALM1 (AID 1111); conditions: Cy5-CALM1 binding fluorescence, higher = more signal;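 also: labelled calmodulin applied in Tris saline Tween buffer holding calcium plus EGTA and DTT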
# [15] = biological target: Calmodulin-1 (Homo sapiens) (UniProt P0DP23); test: calcium-bound CALM1 binders on microarrays, profiling panel, artefact control for SMM control-protein annotation, biochemical, small-molecule microarray, Cy5-labelled CALM1, plus calcium (AID 1112); conditions: Cy5-CALM1 binding fluorescence, higher = more signal;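 also: score merges spot fluorescence with signal to noise from triplicate slides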
# [16] = small-molecule microarray binders of probe aWnt5a, primary screen, biochemical, biotinylated probe, 635/667 nm fluorescence (AID 1113); conditions: higher = more signal;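 also: score merges 667 nm fluorescence intensity with signal-to-noise per printed feature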
# [17] = small-molecule microarray binders of probe aShh, primary screen, biochemical, biotinylated probe, 635/667 nm fluorescence (AID 1114); conditions: higher = more signal;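 also: probe is biotin-labelled aShh protein from a stem cell growth factor screen; measures binding of labelled protein to compounds printed on the slide; score merges feature fluorescence at 667 nm with signal-to-noise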
# [18] = small-molecule microarray binders of probe aNog, primary screen, biochemical, biotinylated probe, 635/667 nm fluorescence (AID 1115); conditions: higher = more signal;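 also: probe is biotinylated aNog protein used at 0.15 µg/mL for 1 h at 4 C; z-score combines 667 nm fluorescence of each spot with its signal to noise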
# [19] = biological target: Torsin-1A-interacting protein 1 (Homo sapiens) (UniProt Q5JTV8); test: LAP1 binders from COS7 cell lysate, primary screen, small-molecule microarray, 635/667 nm fluorescence (AID 1116); conditions: COS7-hLAP1 lysate binding, 635 nm fluorescence, higher = more signal
# Chain of Torsin-1A-interacting protein 1 (Homo sapiens) (Q5JTV8 whole entry, looked up): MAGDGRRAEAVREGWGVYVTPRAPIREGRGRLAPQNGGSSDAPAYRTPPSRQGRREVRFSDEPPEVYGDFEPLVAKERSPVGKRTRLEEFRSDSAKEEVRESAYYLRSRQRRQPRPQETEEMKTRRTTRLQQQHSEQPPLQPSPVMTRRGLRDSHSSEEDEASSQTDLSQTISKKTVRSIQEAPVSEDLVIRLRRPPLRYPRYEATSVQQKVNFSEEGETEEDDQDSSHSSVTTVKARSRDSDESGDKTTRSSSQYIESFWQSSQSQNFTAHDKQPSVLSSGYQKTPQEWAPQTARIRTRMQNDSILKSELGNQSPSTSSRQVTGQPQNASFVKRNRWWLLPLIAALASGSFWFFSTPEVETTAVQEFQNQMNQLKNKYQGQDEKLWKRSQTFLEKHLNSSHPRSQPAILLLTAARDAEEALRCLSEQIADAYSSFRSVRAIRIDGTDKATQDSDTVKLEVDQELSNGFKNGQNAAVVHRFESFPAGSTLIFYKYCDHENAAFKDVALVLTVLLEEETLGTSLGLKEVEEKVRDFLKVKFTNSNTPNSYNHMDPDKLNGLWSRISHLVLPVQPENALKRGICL
# [20] = biological target: Alpha-bungarotoxin (Bungarus multicinctus) (UniProt P60615); test: alpha-bungarotoxin binders on microarray, profiling panel, artefact control for SMM control protein annotation, biochemical, small-molecule microarray, Alexa647 label, 635/667 nm fluorescence (AID 1117); conditions: alpha-BTX-A647 binding fluorescence, higher = more signal
# Chain of Alpha-bungarotoxin (Bungarus multicinctus) (P60615 whole entry, looked up): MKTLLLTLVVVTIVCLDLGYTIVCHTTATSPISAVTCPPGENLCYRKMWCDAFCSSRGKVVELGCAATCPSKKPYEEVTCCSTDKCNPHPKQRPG
SMILES,composite z-score [1],composite z-score [2],composite z-score [3],z-score [4],composite z-score [5],composite z-score [6],composite z-score [7],composite z-score [8],composite z-score [9],composite z-score [10],composite z-score [11],z-score [12],composite z-score [13],composite z-score [14],composite z-score [15],composite z-score [16],composite z-score [17],composite z-score [18],composite z-score [19],composite z-score [20]
CCC1=NOC(CCC2CC(OC(=O)NCc3cccc4c3OCO4)CC3(CCCC(COC(=O)NCCc4ccc(Cl)cc4)O3)O2)C1 (stereo not given),0.354,-0.0936,-0.341,0.116 (inactive),1.41,0.173,-0.0917,0.147,0.119,0.0081,0.916,-0.0374,0.304,-0.257,-0.532,-0.142,-0.16,-0.402,-0.342,-0.148
CC(C)=CCCC(C)=CCON=C1C[C@@H](O)[C@@H](O)[C@@H]2[C@@H]3C(=O)N(C4CCCCC4)C(=O)[C@@H]3CC[C@H]12,0.475,-0.107,-0.304,-0.693 (inactive),0.785,0.701,0.513,1.11,0.873,0.644,0.684,-0.127,0.594,-0.432,-1.2,-0.0425,-0.0904,-0.341,-0.0853,0.713
Cc1ccc(S(=O)(=O)N[C@@H]2COC(=O)CC=C[C@@H](C)[C@H](NS(=O)(=O)c3ccc(C)cc3)COC(=O)[C@H](C)NC(=O)CC=C[C@H]2C)cc1,-0.267,-0.472,-0.684,-0.294 (inactive),-0.0861,-0.0951,0.0994,0.129,0.123,1.27,-1.64,0.311,0.846,-0.683,-0.951,-0.194,-0.221,0.122,-0.123,-0.621
COc1cccc([C@H]2Oc3ccc(OC)cc3C(=NOCC[C@@H]3C=C[C@H](OC(C)=O)[C@@H](COC(C)=O)O3)[C@@H]2O)c1,1.21,0.0266,-0.153,-0.019 (inactive),0.696,0.321,0.274,0.795,0.718,0.842,0.687,-0.544,0.492,-0.547,-0.314,-0.0865,-0.0553,0.197,0.786,0.635
COCC#Cc1ccc([C@@H]2N[C@H](C(=O)O)CC[C@H]2C)cc1,-0.331,0.159,-0.0016,-1.63 (inactive),0.129,0.223,0.362,0.246,0.302,0.784,-0.216,0.958,0.794,-0.292,0,-0.224,-0.117,-0.186,-0.416,0.0645
COc1ccc(OC[C@@H]2CC3[C@@H](c4ccc(Br)cc4)[C@H](C)CC[C@H]3C(=O)O2)cc1 (stereo not given in full),0.353,-0.436,-0.727,-0.823 (inactive),0.638,-0.274,0.885,0.354,0.827,0.483,-0.722,-0.312,0.418,-0.991,-0.642,-0.158,-0.367,-0.0003,0.308,0.287
COc1ccc(O[C@H]2C=C[C@@H](c3ccccc3)O[C@@H]2CON=C2c3cc(OC)ccc3O[C@H](c3cccc(OC)c3)[C@H]2O)cc1,-0.177,0.242,-0.279,0.65 (inactive),0.886,0.192,0.531,0.589,0.434,-0.393,-0.382,-1.78,0.804,-0.0756,0.335,-0.0735,0.296,-0.106,0.399,0.328
COc1ccc(O[C@H]2C=C[C@@H](c3ccccc3)O[C@@H]2COC(=O)CCC(C)=NOC[C@@H](O)COCc2ccco2)cc1,-1.47,-0.866,0.0183,-0.909 (inactive),-2.67,-1.95,-2.8,-2.9,-1.99,-0.0879,-0.82,-0.681,-4.63,-2.11,-2.04,-0.449,-0.267,-0.715,-2.94,-1.65
CCOC(=O)[C@H](Cc1ccccc1)NC(=O)CCC1CC(OC(=O)NCCc2ccc(F)cc2)CC2(CCCC(COC(=O)NCc3cccc(C(F)(F)F)c3)O2)O1 (stereo not given in full),0.863,-0.139,-0.311,-0.891 (inactive),0.904,1.06,0.818,0.786,0.484,-0.335,1.3,-1.8,0.763,1.43,0.465,-0.154,-0.221,0.0498,0.109,1.04
CSCC[C@@H]1NC(=O)CC=C[C@@H](C)COC(=O)[C@H](C)COC1=O,0.926,-0.641,-2.03,-0.841 (inactive),1.49,0.781,1.67,1.23,2.31,-2.83,-1.63,0.894,1.71,-2.28,-3.17,-0.286,-0.0035,-0.321,0.443,-1.96
COc1ccc(O[C@H]2C=C[C@@H](c3ccccc3)O[C@@H]2CO)cc1,0.281,-0.227,-0.116,-0.752 (inactive),0.194,0.207,0.731,0.318,0.485,0.622,-0.438,0.231,0.213,-0.329,-0.643,-0.148,0.0278,0.041,0.171,0.441
